Screens: PubChem BioAssay, National Center for Advancing Translational Sciences (NCATS)
TRPV1 PAM: human TRPV1 potentiation. TRPV1-expressing cells, Fluo-8 calcium influx, capsaicin EC20 potentiation. potentiation, % at 8.33 µM. hit rate 0.02% among 320,000. AID 540277; in the data active = potentiation above about 80%; inconclusive = between about 30% and that limit; note: 0% is about no effect
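Cells expressing TRPV1 were dye-loaded with Fluo-8 and read kinetically: 10 s baseline, 3 min after compound (agonist portion), then 2 min after EC20 capsaicin (allosteric enhancer portion). Calcium-bound dye fluorescence at 480/520 nm.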
KCNH2 3.1 inh: KCNH2 3.1 (human) potassium channel inhibition; hit rate 0.95% among 340,000; U2OS KCNH2 3.1, thallium flux FluxOr; active compounds read low; activity change, % (tested at about 1.8 µM); AID 720553;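 active = maximum activity change below -70%; inconclusive = maximum activity change from -70% to -50%; inactive = maximum activity change above -50%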;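 note: thallium influx rate constant from kinetic fluorescence after stimulation buffer; % is set by controls: 0 for no effect and ±100 for the full control effect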
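Thallium flux read-out: FluxOr dye with Red40 quencher in HBSS/HEPES, 45 min at RT. Rate constants from kinetic reads were normalized to positive and negative DMSO controls. Cells: U2OS virally expressing the 3.1 isoform.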
TRPV1 ag: agonists of human vanilloid receptor 1 (TRPV1); Q8NER1; TRPV1-expressing cells, Fluo-8 calcium influx, agonist mode; activation, % at 8.33 µM; hit rate 0.19% among 320,000; in the data active = activation above about 80%; inconclusive = between about 30% and that limit; note: 0% is about no effect
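TRPV1-expressing cells were cultured overnight at 35.5C and loaded with Fluo-8 calcium dye for 40 to 90 min at room temperature. After a 10 s baseline, compound was added and calcium influx was read kinetically for 3 min (ex 480/em 520 nm).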
KCNH2 WT inh: inhibitors of human wildtype KCNH2 potassium channel. Q12809. U2OS, BacMam KCNH2, thallium flux FluxOr; active compounds read low. activity change, % at 1.84 µM. hit rate 0.37% among 340,000;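 active = maximum activity change below -70%; inconclusive = maximum activity change between -70% and -50%; inactive = maximum activity change above -50%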; note: % is set by controls: 0 for no effect and ±100 for the full control effect
Target sequence (Q12809 whole entry, looked up): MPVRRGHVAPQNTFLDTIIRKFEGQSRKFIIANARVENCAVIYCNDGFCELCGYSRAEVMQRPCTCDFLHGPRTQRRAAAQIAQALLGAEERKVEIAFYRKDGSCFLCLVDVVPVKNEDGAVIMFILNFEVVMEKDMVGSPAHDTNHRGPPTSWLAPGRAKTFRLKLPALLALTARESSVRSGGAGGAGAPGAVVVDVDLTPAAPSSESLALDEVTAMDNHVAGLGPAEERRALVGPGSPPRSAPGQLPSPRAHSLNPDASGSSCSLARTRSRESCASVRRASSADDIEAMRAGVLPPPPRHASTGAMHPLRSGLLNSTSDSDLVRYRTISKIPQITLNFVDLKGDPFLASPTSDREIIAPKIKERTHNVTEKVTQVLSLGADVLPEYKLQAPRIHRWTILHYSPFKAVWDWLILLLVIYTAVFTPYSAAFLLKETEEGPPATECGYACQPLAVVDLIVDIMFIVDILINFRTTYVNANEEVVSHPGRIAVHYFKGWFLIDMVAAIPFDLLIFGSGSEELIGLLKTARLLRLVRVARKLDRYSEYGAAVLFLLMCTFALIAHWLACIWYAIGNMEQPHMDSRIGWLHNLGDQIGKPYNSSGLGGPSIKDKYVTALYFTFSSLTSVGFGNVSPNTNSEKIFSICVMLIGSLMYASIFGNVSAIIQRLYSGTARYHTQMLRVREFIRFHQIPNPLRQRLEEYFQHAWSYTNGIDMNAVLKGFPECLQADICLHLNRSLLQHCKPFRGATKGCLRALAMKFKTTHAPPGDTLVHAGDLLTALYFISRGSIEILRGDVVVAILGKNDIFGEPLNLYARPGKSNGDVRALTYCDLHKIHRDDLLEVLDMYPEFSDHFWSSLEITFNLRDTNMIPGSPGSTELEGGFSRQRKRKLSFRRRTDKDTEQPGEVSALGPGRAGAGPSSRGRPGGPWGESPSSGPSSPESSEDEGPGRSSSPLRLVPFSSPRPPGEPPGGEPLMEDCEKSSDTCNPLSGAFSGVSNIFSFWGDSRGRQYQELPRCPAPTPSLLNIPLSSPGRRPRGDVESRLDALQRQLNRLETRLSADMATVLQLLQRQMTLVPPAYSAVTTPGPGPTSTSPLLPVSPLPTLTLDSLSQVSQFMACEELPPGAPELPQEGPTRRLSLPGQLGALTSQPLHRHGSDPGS
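U2OS cells transduced with wild-type KCNH2 virus are loaded with FluxOr dye for 45 min, and thallium flux is measured in kinetic reads before and after stimulation buffer. Rate constants are normalized to DMSO controls.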
* hit, by the source's call. Sampled rows, rich in hits. Any-hit rate of the full collection: about 1.2%.

What do the screens show for `CC(C)(C)C(=O)CSc1ncnc2c1cnn2Cc1ccccc1`?
TRPV1 PAM: -13; KCNH2 3.1 inh: 22; TRPV1 ag: 90*; KCNH2 WT inh: -4

What do the screens show for `Cc1cccc(OCC(=O)Nc2ccc3c(c2)nc(CCN2CCCCC2)n3C)c1`?
TRPV1 PAM: -1; KCNH2 3.1 inh: -77*; TRPV1 ag: 1; KCNH2 WT inh: 31

What do the screens show for `O=C(O)Cn1c(SCCOc2ccccc2)nc2ccccc21`?
TRPV1 PAM: -9; KCNH2 3.1 inh: 11; TRPV1 ag: -2; KCNH2 WT inh: 6

How did CCOCCCNC(=O)CN1C(=O)CSc2cc(S(=O)(=O)N3CCCCCC3)ccc21 do in these assays?
TRPV1 PAM: 8; KCNH2 3.1 inh: -12; TRPV1 ag: -1; KCNH2 WT inh: -4

Results for CCc1ccc2[nH]c(=O)c(CN(Cc3nnnn3C3CCCC3)C3CCCCC3)cc2c1 ?
TRPV1 PAM: -2; KCNH2 3.1 inh: -189*; TRPV1 ag: inconclusive; KCNH2 WT inh: -10

What do the screens show for `COc1ccc(C2=Nc3ccc(Br)cc3C(c3ccccc3)N2CC(=O)NN)cc1` (stereo not drawn)?
TRPV1 PAM: -8; KCNH2 3.1 inh: -72*; TRPV1 ag: 7; KCNH2 WT inh: -8

What do the screens show for `O=S(=O)(c1ccccc1)C1CC1(c1ccccc1)c1ccccc1` (stereo not drawn)?
KCNH2 3.1 inh: -15; KCNH2 WT inh: 1

How did O=P(c1ccccc1)(c1ccccc1)N(c1ccccc1)c1ccccc1 do in these assays?
TRPV1 PAM: -18; KCNH2 3.1 inh: -70*; TRPV1 ag: 21; KCNH2 WT inh: 52

What do the screens show for `C[C@H](CO)N1C[C@H](C)[C@@H](CN(C)S(=O)(=O)c2ccccc2)Oc2c(NC(=O)NC3CCCCC3)cccc2C1=O`?
KCNH2 3.1 inh: -166*; KCNH2 WT inh: -10

What do the screens show for `Cn1c(=O)c2c(nc(C3CC4C5CCC(C5)C4C3)n2C)n(C)c1=O` (stereo not drawn)?
KCNH2 3.1 inh: -6; KCNH2 WT inh: -1

What do the screens show for `CC(=O)OCC1OC(n2c(-c3ccc(Cl)cc3)ccc(C#N)c2=S)C(OC(C)=O)C(OC(C)=O)C1OC(C)=O` (stereo not drawn)?
KCNH2 WT inh: -12

Results for Cc1cc(N2CCOCC2)nc2ccc(NC(=S)N3CCN(c4ccccc4)CC3)cc12 ?
TRPV1 PAM: -10; KCNH2 3.1 inh: 17; TRPV1 ag: -2; KCNH2 WT inh: 0

Results for CSc1ccc(/C=C/C(=O)Nc2ccccc2)cc1 ?
TRPV1 PAM: 4; KCNH2 3.1 inh: -8; TRPV1 ag: 90*; KCNH2 WT inh: -1

How did CCCC(C)Sc1nc2c([nH]1)c(=S)n(C)c(=O)n2C (stereo not drawn) do in these assays?
KCNH2 3.1 inh: -15; KCNH2 WT inh: -157*

How did O=C(OCc1ccc([N+](=O)[O-])cc1)c1cc([N+](=O)[O-])ccc1N1CCOCC1 do in these assays?
TRPV1 PAM: -8; KCNH2 3.1 inh: -89*; TRPV1 ag: 2; KCNH2 WT inh: -106*

What do the screens show for `COC(=O)CSc1ncnc2c1cnn2Cc1ccccc1`?
TRPV1 PAM: 3; KCNH2 3.1 inh: 2; TRPV1 ag: 30; KCNH2 WT inh: -5

What do the screens show for `COc1ccc(Cn2nnnc2C(c2ccc(C)cc2)N2CCN(C3CCCC3)CC2)cc1` (stereo not drawn)?
TRPV1 PAM: 6; KCNH2 3.1 inh: -73*; TRPV1 ag: 0; KCNH2 WT inh: 16

Results for Cc1ccc(C(C)C)c(OCC(O)CN2CCc3ccccc3C2)c1 (stereo not drawn) ?
TRPV1 PAM: -13; KCNH2 3.1 inh: 1; TRPV1 ag: 14; KCNH2 WT inh: -113*

How did CC(C)CCSc1nc(N2CCOCC2)c2c(c1C#N)CC(C)(C)OC2 do in these assays?
TRPV1 PAM: -18; KCNH2 3.1 inh: -12; TRPV1 ag: 91*; KCNH2 WT inh: 28

What do the screens show for `O=C(Nc1nnc(C2CCCCC2)s1)c1ccc(Br)s1`?
TRPV1 PAM: -7; KCNH2 3.1 inh: 2; TRPV1 ag: 80*; KCNH2 WT inh: 12

Results for COc1cc(CN2CCC(CO)(Cc3cccc(C(F)(F)F)c3)CC2)ccc1F ?
TRPV1 PAM: 3; KCNH2 3.1 inh: -30; TRPV1 ag: -2; KCNH2 WT inh: 16

What do the screens show for `NCC1C2CCC(O2)C1CO` (stereo not drawn)?
KCNH2 3.1 inh: -3; KCNH2 WT inh: -5

What do the screens show for `CN1CCN(c2nc(-c3ccc(Cl)cc3Cl)nc3ccccc23)CC1`?
TRPV1 PAM: -9; KCNH2 3.1 inh: -124*; TRPV1 ag: 17; KCNH2 WT inh: -18

How did COc1ccccc1C(=O)Nc1ccc(C(=O)/C=C/c2cccs2)cc1 do in these assays?
TRPV1 PAM: -4; KCNH2 3.1 inh: -83*; TRPV1 ag: 0; KCNH2 WT inh: 65

How did CC1(C)C(=O)Nc2ccccc2N1C(=O)COC(=O)CNS(=O)(=O)c1ccc(Br)cc1Cl do in these assays?
KCNH2 3.1 inh: 4; KCNH2 WT inh: -10

What do the screens show for `O=C(c1ccoc1)N1CCN(c2cc(-c3ccccc3)nc3cc(-c4ccc(Br)cc4)nn23)CC1`?
KCNH2 3.1 inh: -13; KCNH2 WT inh: -23

Results for O=S1(=O)c2ccc(Br)cc2N2CCC[C@@H]2CN1Cc1ccccc1 ?
KCNH2 3.1 inh: -26; KCNH2 WT inh: -6

What do the screens show for `COc1ccccc1C(=O)Nc1ccnn1C1CCN(Cc2cn(C)c3ccccc23)CC1`?
TRPV1 PAM: 0; KCNH2 3.1 inh: -77*; TRPV1 ag: 3; KCNH2 WT inh: -26

How did Cc1c(NC2=NC(C)(C)Cc3ccccc32)c(=O)n(-c2ccccc2)n1C do in these assays?
TRPV1 PAM: -6; KCNH2 3.1 inh: -18; TRPV1 ag: 1; KCNH2 WT inh: 13

What do the screens show for `Cc1ccc(NC(=O)NCCN2CCCCC2)cc1`?
TRPV1 PAM: 0; KCNH2 3.1 inh: -16; TRPV1 ag: 2; KCNH2 WT inh: 20

How did O=C(Nc1ccc(OCC(=O)N2CCOCC2)cc1)Nc1cccc(Cl)c1 do in these assays?
TRPV1 PAM: 0; KCNH2 3.1 inh: -82*; TRPV1 ag: 0; KCNH2 WT inh: 14

How did CC1=C(C(=O)Nc2ccccc2C(=O)N2CCN(c3ccccc3)CC2)SCCO1 do in these assays?
KCNH2 3.1 inh: -3; KCNH2 WT inh: -6

What do the screens show for `CC1CCCN(C(=O)c2ccc([N+](=O)[O-])o2)C1` (stereo not drawn)?
TRPV1 PAM: 3; KCNH2 3.1 inh: 10; TRPV1 ag: 2; KCNH2 WT inh: -5

How did O=C1OCC/C1=C\NCCCN/C=C1\CCOC1=O do in these assays?
KCNH2 3.1 inh: 9; KCNH2 WT inh: 5

Results for COc1cc2c(c(OC)c1OC)-c1c(cc(OC)c(OC)c1OC)C[C@H](C)[C@H](C)C2 ?
TRPV1 PAM: -29; KCNH2 3.1 inh: -174*; TRPV1 ag: inconclusive; KCNH2 WT inh: -74*

What do the screens show for `COc1ccc(CCNC(=O)COc2ncnc3cc([N+](=O)[O-])ccc23)cc1`?
TRPV1 PAM: 4; KCNH2 3.1 inh: -107*; TRPV1 ag: -1; KCNH2 WT inh: 1
